Reference: PubChem BioAssay (NCATS)
Inconclusive results are not listed. Unmarked numbers belong to inactive results. Active and inactive are the calls of the source. Calls follow the shape of the dose curve; as a rule, active = well fitted inhibition curve with a large enough effect; inconclusive = small, poorly fitted or top-dose-only effect; inactive = no such curve, though single readings can be large or run the other way.

assay: S16 Schwann cell PMP22 intronic element firefly luciferase assay (AID 624032); settings: S16 rat Schwann cells, PMP22 element FLuc, 24 h; series mostly up to 57.5 µM; activity change, negative = inhibition: at the top concentration; also: nearly all actives have a fitted effect of over 30% in size
Source text: Charcot-Marie-Tooth-Association [CMTA]
National Center for Advancing Translational Sciences [NCATS]
Charcot-Marie-Tooth (CMT) disease was first characterized by Jean-Martin Charcot and Pierre Marie in France and, independently, by Howard Henry Tooth in England in 1886. CMT is one of the most common inherited neurological diseases, affecting approximately 1 in 2,500 Americans. […] The most prevalent type of CMT is known as CMT1A and caused by a duplication of the PMP22 gene which leads to over-expression of this protein. PMP22 is a glycosylated intrinsic membrane protein accounting for 2-5% of the myelin protein content, and its over-expression results in demyelination and subsequently axonal loss.
A pair of cellular transcription-based assays was developed in the S16 rat Schwann cell lines (Hai, M., et al., 2002) stably transfected with orthogonal reporters - firefly luciferase (Fluc) and beta-lactamase (beta-Lac) - whose expression is driven by an intronic regulatory element of the PMP22 gene (Jones, E.A., et al., 2011) to recapitulate endogenous expression of PMP22. The current assay employs Fluc to report on PMP22 expression. A comprehensive library of approved drugs, the NCGC Pharmaceutical Collection (Huang, R., et al., 2011), was screened in the cross-validating platform of the orthogonal reporter assays to identify drug modulators inhibitory towards PMP22 expression.
A set of counter-screens was devised to address non-specific activity of the library. An ATP-dependent CellTiter-Glo assay (developed by Promega Corp) was utilized to control cell viability. In addition, biochemical Fluc enzyme assay was performed to assess direct inhibition of the Fluc enzymatic activity.
Hai, M., Muja, N., DeVries, G.H., Quarles, R.H. and Patel, P.I. Comparative analysis of Schwann cell lines as model systems for myelin gene transcription studies. J Neurosci Res, 2002. 69(4): pp 497-508
Huang, R., Southall, N., Wang, Y., Yasgar A., Shinn P., Jadhav, A. , Nguyen, D.-T. and Austin, C.P., The NCGC pharmaceutical collection: a comprehensive resource of clinically approved drugs enabling repurposing and chemical genomics. Sci Transl Med, 2011. 3(80): p. 80ps16.
S16 Schwann cell PMP22 intronic element firefly luciferase assay
The FLuc-expressing S16 cells were seeded in white solid 1536-well plates at between 500-750 cells/4uL in DMEM medium containing 10% FBS, w/o phenol red. After overnight incubation at 37 degree Celsius/5% C02, 23 nL of compounds or DMSO were delivered to each well using a pin tool, followed by 24h-incubation at 37 degree Celsius/5% C02. Then 4 uL ONE-Glo luminescent substrate mix (Promega) was added to each well. Luminescence was measured on a ViewLux plate reader (Perkin Elmer). The % activity was determined by normalizing to the average readings of PTC124 (a positive control) - treated cells relative to DMSO-treated cells (0% Activity). The concentration-effect curves were then classified based on curve quality (r2), response magnitude and degree of measured activity.
Potency is read from the fitted curve at half-maximal effect.

Row | Compound | Potency | activity change, negative = inhibition
1 | CN(C)C(=S)SSC(=S)N(C)C | 1.44 µM (active) | 
2 | O=C(Nc1ccc(Cl)cc1)Nc1ccc(Cl)c(Cl)c1 |  | 57.7%
3 | O=C(O)c1ccc(OCCCOc2ccc(C(=O)O)cc2)cc1 |  | 38.2%
4 | COP(=O)(OC)C(O)C(Cl)(Cl)Cl (stereo not given) |  | -17.4%
5 | COc1cc(C(=S)N2CCOCC2)ccc1O | 5.1 µM (active) | 
6 | CCCCCCCCC(=O)NCc1ccc(O)c(OC)c1 |  | 1.41%
7 | CC(C)(C)OC(=O)c1ncn2c1[C@@H]1CCCN1C(=O)c1c(Br)cccc1-2 |  | -4.09%
8 | O=C(CCCN1CCC(n2c(=O)[nH]c3ccccc32)CC1)c1ccc(F)cc1 |  | -9.02% [at 25.7 µM]
9 | C[C@]12CC[C@H]3[C@@H](CC=C4C[C@@H](O)CC[C@@]43C)[C@@H]1CC[C@@H]2O |  | -32.3%
10 | O=c1n(Cl)c(=O)n(Cl)c(=O)n1Cl |  | -13.1%
11 | CC[C@]1(O)CC[C@H]2[C@@H]3CCC4=CCCC[C@@H]4[C@H]3CC[C@@]21C | 9.07 µM (active) | 
12 | N#Cc1nn(-c2c(Cl)cc(C(F)(F)F)cc2Cl)c(N)c1S(=O)C(F)(F)F (stereo not given) | 10.2 µM (active) | 
13 | CCOC(=O)NC(O)C(Cl)(Cl)Cl (stereo not given) |  | -12.9%
14 | CCCCCCCCCCCCOCCOCCOCCOCCOCCOCCOCCOCCOCCO | 18.1 µM (active) | 
15 | Cc1cccc(C)c1NC(=O)CN1CCCC1 | 8.09 µM (active) | 
16 | CC(C)(C)C(=O)C(Oc1ccc(Cl)cc1)n1ccnc1 (stereo not given) | 2.03 µM (active) | 
17 | Clc1ccc(CO/N=C(\Cn2ccnc2)c2ccc(Cl)cc2Cl)c(Cl)c1 | 32.2 µM (active) | 
18 | CCNc1nc(Cl)nc(NCC)n1 |  | -6.62%
19 | CCC1(c2ccccc2)CCC(=O)NC1=O (stereo not given) |  | 15.9%
20 | CN(C)C(=S)SC(=S)N(C)C | 2.87 µM (active) | 

Row | Compound | Potency | activity change, negative = inhibition
21 | O=C(O)c1nn(Cc2ccc(Cl)cc2Cl)c2ccccc12 |  | 4.11%
22 | CCS(=O)(=O)C(C)(C)S(=O)(=O)CC |  | 7.42%
23 | NC(=O)NNc1ccccc1 | inactive | 
24 | COc1ccc(CN2CCNCC2)c(OC)c1OC |  | -12% [at 25.7 µM]
25 | CCC(=O)O[C@H]1CC[C@H]2[C@@H]3CCC4=CC(=O)CC[C@]4(C)[C@H]3CC[C@]12C |  | -19.1% [at 25.7 µM]
26 | COc1ccc(C(=O)N2CCCC2=O)cc1 |  | 3.95%
27 | COCC(=O)N(c1c(C)cccc1C)C(C)C(=O)OC (stereo not given) |  | -0.398%
28 | Cc1ccc(N=CN(C)C=Nc2ccc(C)cc2C)c(C)c1 |  | -0.894%
29 | CC(C)[N+](C)(CCC(C(N)=O)(c1ccccc1)c1ccccc1)C(C)C |  | 11% [at 25.7 µM]
30 | CN1C[C@@H](NS(=O)(=O)N(C)C)C[C@@H]2c3cccc4c3c(cn4C)C[C@H]21 |  | 27.8%
31 | Oc1c(Br)cc(Br)cc1Br |  | -1.89%
32 | CC1CCc2cc(F)cc3c(=O)c(C(=O)O)cn1c23 (stereo not given) |  | 37.7%
33 | CN1CCN(c2cc3c(nn2)Oc2ccccc2N3C)CC1 |  | 108%
34 | Cc1c(Cl)c(=O)oc2cc(OP(=O)(OCCCl)OCCCl)ccc12 | 12.8 µM (active) | 
35 | c1ccc2nc(N3CCNCC3)ccc2c1 |  | 1.02%
36 | CC[n+]1c(-c2ccccc2)c2cc(N)ccc2c2ccc(N)cc21 |  | -24.3%
37 | CCN(CC)C(C)C(=O)c1ccccc1 (stereo not given) |  | 7.8%
38 | O=c1cc(CO)occ1O | 16.1 µM (active) | 
39 | COC(=O)C1=CCCN(C)C1 |  | 46.3%
40 | CC(C)(O)C(Cl)(Cl)Cl |  | -11.7%
